Measurements taken from PubChem BioAssay.
Inconclusive results are not listed. The source made the active and inactive calls.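 The calls were made as follows, unless noted: active = viability at or below 30% in both replicate assays; inconclusive = viability at or below 30% in just one of the two assays; inactive = the rest.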

Legend:
[1] = reducers of endogenous Her2 protein level, primary screen, SKBR3 breast tumor cells, AlphaScreen, ATP viability (AID 461;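 active = Her2 level under about 52% in both replicate screens, with viability over 70% of control, limit read from the data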;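 as to Her2 level: lower value means less Her2 protein in the cells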;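 as to viability: percent of carrier control wells set as 100% viability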); details: 18-24 h, measured here: SKBR3 viability, ATP luminescence, at 10 µM
[2] = target: Receptor tyrosine-protein kinase erbB-2 (Homo sapiens) (UniProt P04626); assay: as above; details: 18-24 h, at 10 µM, stronger effect = lower value
Chain of Receptor tyrosine-protein kinase erbB-2 (Homo sapiens) (P04626 whole entry, looked up): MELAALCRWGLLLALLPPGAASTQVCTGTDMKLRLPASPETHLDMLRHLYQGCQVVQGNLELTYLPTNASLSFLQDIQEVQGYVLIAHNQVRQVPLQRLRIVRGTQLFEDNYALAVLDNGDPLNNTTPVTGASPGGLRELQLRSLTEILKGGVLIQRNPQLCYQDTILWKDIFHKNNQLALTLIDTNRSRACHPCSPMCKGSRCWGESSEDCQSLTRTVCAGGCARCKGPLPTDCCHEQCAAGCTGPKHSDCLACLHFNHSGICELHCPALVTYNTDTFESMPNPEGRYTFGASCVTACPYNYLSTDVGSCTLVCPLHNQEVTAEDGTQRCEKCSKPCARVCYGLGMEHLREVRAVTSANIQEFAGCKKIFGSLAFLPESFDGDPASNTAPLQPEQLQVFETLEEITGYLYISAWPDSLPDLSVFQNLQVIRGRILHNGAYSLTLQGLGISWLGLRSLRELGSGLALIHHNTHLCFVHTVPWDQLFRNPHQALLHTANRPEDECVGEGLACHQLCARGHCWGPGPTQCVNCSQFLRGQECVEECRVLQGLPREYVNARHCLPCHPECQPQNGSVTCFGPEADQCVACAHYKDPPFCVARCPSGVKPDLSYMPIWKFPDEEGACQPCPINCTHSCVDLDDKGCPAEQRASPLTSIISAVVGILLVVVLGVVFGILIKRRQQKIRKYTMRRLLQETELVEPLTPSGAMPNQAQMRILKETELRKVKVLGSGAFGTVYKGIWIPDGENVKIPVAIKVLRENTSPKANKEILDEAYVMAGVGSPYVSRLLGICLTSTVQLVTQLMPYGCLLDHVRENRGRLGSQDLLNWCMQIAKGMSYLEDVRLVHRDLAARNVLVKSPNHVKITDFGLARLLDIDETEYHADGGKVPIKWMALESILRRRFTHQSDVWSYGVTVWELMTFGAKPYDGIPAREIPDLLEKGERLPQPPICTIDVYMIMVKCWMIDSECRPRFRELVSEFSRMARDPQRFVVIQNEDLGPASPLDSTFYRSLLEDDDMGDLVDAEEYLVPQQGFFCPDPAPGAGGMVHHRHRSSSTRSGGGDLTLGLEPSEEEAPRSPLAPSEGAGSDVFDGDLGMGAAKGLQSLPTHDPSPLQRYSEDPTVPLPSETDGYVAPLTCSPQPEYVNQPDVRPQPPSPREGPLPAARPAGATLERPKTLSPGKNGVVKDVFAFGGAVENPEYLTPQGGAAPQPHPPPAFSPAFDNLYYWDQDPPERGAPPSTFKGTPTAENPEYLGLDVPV

[3] = SK-BR-3 cell growth inhibitors, pilot screen, 24 h, human (AID 572;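 active = viability at or below 10% of carrier control in both of two separate runs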;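 also: compound exposure lasted between 18 and 24 h rather than exactly 24 h; 100% = carrier-treated control wells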); details: SK-BR-3 viability, CellTiter-Glo luminescence, at 10 µM, stronger effect = lower value
[4] = HUVEC growth inhibition – cell-based, human, primary screen (AID 575); details: HUVEC proliferation, CellTiter-Glo luminescence, 72 h; at 10 µM; stronger effect = lower value;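 also: 100% = median of untreated cell wells with 0.1% DMSO on each plate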
[5] = growth inhibitors of H69AR lung tumor, primary screen, human, duplicate replicates (AID 580;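 active = viability at or under a set limit in both replicates, limit being median viability minus 3 SD, cut at about 48% in these data, passing the limit was not always enough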;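 also: 100% = mean luminescence of untreated wells and 0% = no signal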); details: H69AR lung tumor cells viability, ATP luminescence, 72 h; at 10 µM; stronger effect = lower value
[6] = reversal of MRP1-mediated doxorubicin resistance, pilot screen, H69AR cells, doxorubicin co-treatment (AID 601;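 active = viability loss from added drug above about 55%, and viability with drug at most 40%, in both replicates, limit read from the data, passing the limit was not always enough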); details: CellTiter-Glo, 72 h, at 10 µM; for differential viability (reversal): stronger effect = higher value
[7] = 384-well plate pilot, post-Golgi transport modulator project, inhibition of yeast transport mutant growth (AID 636; in the data active = inhibition above about 31%); details: absorbance 615 nm, about 18 h, stronger effect = higher value
[8] = growth suppression of yeast trafficking mutant, preliminary HTS, modulators of trafficking downstream of Golgi apparatus project, 1536-format plate, OD 615 nm (AID 637; in the data active = inhibition above about 30%); details: yeast transport mutant growth, absorbance 615 nm, 18 h; stronger effect = higher value
[9] = OD615 S. cerevisiae growth inhibition, permissive medium, pilot counter-assay, permissive growth control for S. cerevisiae lifespan shortening project (AID 705;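 active = growth inhibition above 25% in both replicates, a cutoff set 3 SD above the mean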); details: OD615, 24 h, at 10 µM, stronger effect = higher value
[10] = Restrictive medium S. cerevisiae growth inhibition, OD615, pilot screen of yeast lifespan reduction project, restrictive growth control (AID 706;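 active = growth inhibition above a set limit, 3 SD over mean compound inhibition, in both replicates, cut at about 43% in these data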;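 also: modified DeaD lifespan yeast strain shifted to restrictive glucose medium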); details: OD615, 48 h, at 10 µM, stronger effect = higher value
[11] = viability gain of MRP-1-high H69AR cells under doxorubicin, pilot screen, MRP-1 activator project, CellTiter-Glo, duplicate (AID 807;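 active = viability increase at or above a cutoff of the median across tested compounds plus 3 SD, cut at about 8.5% in these data, passing the limit was not always enough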;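 also: compound pretreatment 18-22 h then 72 h combined with doxorubicin; 0% = doxorubicin alone and 100% = vehicle without doxorubicin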); details: H69AR viability with doxorubicin, CellTiter-Glo luminescence; at 10 µM; stronger effect = higher value
[12] = growth suppression of beta-catenin knockout HCT116, pilot screen, human colon tumor cells (AID 823;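 active = cell viability at or below a set limit in both duplicate runs, the limit being the all-compound median minus 4 SD, cut at about 23% in these data, passing the limit was not always enough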;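 also: 0% = wells killed by 20 µM Hyamine and 100% = untreated DMSO cell wells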); details: CellTiter-Glo, 60 h, at 10 µM, stronger effect = lower value
[13] = growth suppression of PTEN-deleted HCT116, pilot screen, cell-based, HCT116 clonal line, CellTiter-Glo (AID 824;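 active = viability at or below 27.92% in each of two runs, the all-compound median minus 4 SD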;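 also: 0% = 20 µM Hyamine control and 100% = vehicle cell control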); details: 60 h, at 10 µM, stronger effect = lower value
[14] = inhibitors of the yeast RAM network, pilot screen, dse1pr::URA3 reporter, 5-FOA selection (AID 869;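 active = inhibition over a set limit, the all-compound mean plus 3 SD, in both replicate runs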;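 also: 0% = DMSO wells with no growth and 100% = 10 µM 1-NA-PP1 with full growth; RAM network block rescues cells from 5-FOA so hits raise OD615 growth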); details: S. cerevisiae dse1pr::URA3 5-FOA growth, OD615, 2 d; at 10 µM; stronger effect = higher value; strain carries analog-sensitive mutant Cbk1 kinase
[15] = RAM signaling pathway blockade in yeast – S. cerevisiae, Pdr1DBD-CYC8 efflux-inhibited sensitized strain, primary screen (AID 1298;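 active = RAM network inhibition above 8.4% in each of two replicates, 3 SD over the compound average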;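 also: 0% = DMSO untreated cells without growth and 100% = 10 µM 1-NA-PP1 full growth; higher means more yeast growth rescued from 5-FOA killing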); details: S. cerevisiae cbk1-as DSE1-URA3 strain, 5-FOA growth OD615, 2 d; at 50 µM; stronger effect = higher value
[16] = H69AR cells + 2 uM doxorubicin, measured here: viability with 2 uM doxorubicin, stronger effect = lower value
[17] = H69AR cells, compound alone cytotoxicity

| Compound | viability [1] [%] | Her2 level [2] | viability [3] | viability [4] | viability [5] | differential viability (reversal) ([6]; H69AR cells + 2 uM doxorubicin) | viability [6, 16] [%] | viability [6, 17] [%] | inhibition [7] | inhibition [8] | growth inhibition [9] | growth inhibition [10] | viability increase [11] | viability [12] | viability [13] | inhibition [14] | RAM network inhibition [15] |
| --- | --- | --- | --- | --- | --- | --- | --- | --- | --- | --- | --- | --- | --- | --- | --- | --- | --- |
| CC(=O)OC1c2ccccc2C(=O)N1Cc1ccccc1Cl (stereo not drawn) | 93.5 | 92.5% (inactive) | 93.5% (inactive) | 91.3% (inactive) | 88.5% (inactive) | -2.26% (inactive) | 90.8 | 88.5 | -5.87% (inactive) | -4.83% (inactive) | -1.57% (inactive) | 5.51% (inactive) | -3.19% (inactive) | 74.6% (inactive) | 91.5% (inactive) | 0.06% (inactive) | 5.73% (inactive) |
| CC(C)CCn1c(NCCc2ccccc2)nc2c1c(=O)n(C)c(=O)n2C | 80 | 57.5% (inactive) | 80% (inactive) | 50.8% (inactive) | 81.8% (inactive) | -0.235% (inactive) | 82.1 | 81.8 | -2.93% (inactive) | 2.17% (inactive) | -0.96% (inactive) | 8.48% (inactive) | -2.21% (inactive) | 57.1% (inactive) | 57.4% (inactive) | 1.94% (inactive) | -0.32% (inactive) |
| COc1ccc(S(=O)(=O)N(CC(=O)N2CCN(c3ccccc3OC)CC2)c2ccccc2)cc1 | 74 | 108% (inactive) | 74% (inactive) | 51.8% (inactive) | 86.8% (inactive) | -8.61% (inactive) | 95.4 | 86.8 | -6.35% (inactive) | -2.3% (inactive) | -11.3% (inactive) | -11.3% (inactive) | 5.84% (inactive) | 67.2% (inactive) | 72.3% (inactive) | 0.87% (inactive) | 2.02% (inactive) |
| Cc1ccc(-c2cc(C(=O)Nc3cc(C)on3)c3ccccc3n2)c(C)c1 | 77.5 | 99.5% (inactive) | 77.5% (inactive) | 96% (inactive) | 84.7% (inactive) | -5.17% (inactive) | 89.9 | 84.7 | -4.67% (inactive) | 3.67% (inactive) | -8.89% (inactive) | -8.38% (inactive) | -0.76% (inactive) | 87.4% (inactive) | 82.4% (inactive) | 1.68% (inactive) | 7.01% (inactive) |
| CCOC(=O)C1CCN(Cc2ccc(F)c(Br)c2)CC1 | 122 | 118% (inactive) | 122% (inactive) | 106% (inactive) | 85.5% (inactive) | -7.29% (inactive) | 92.8 | 85.5 | -1.17% (inactive) | 9.5% (inactive) | -3.72% (inactive) | -1.05% (inactive) | -2.69% (inactive) | 90.4% (inactive) | 91.9% (inactive) | 2.35% (inactive) | -0.36% (inactive) |
| CCOc1ccccc1C(=O)Nc1cc(=O)n(C)c(=O)n1C | 89.5 | 88.5% (inactive) | 89.5% (inactive) | 86.8% (inactive) | 88.1% (inactive) | -1.81% (inactive) | 89.9 | 88.1 | -5.47% (inactive) | 3.5% (inactive) | -0.335% (inactive) | 2.84% (inactive) | -0.06% (inactive) | 103% (inactive) | 100% (inactive) | 0.715% (inactive) | -2.04% (inactive) |
| CN(Cc1ccccc1)S(=O)(=O)c1ccc(S(=O)(=O)N2CCN(CCC#N)CC2)cc1 | 91 | 116% (inactive) | 91% (inactive) | 92.4% (inactive) | 77.2% (inactive) | 15.4% (inactive) | 61.8 | 77.2 | -4.23% (inactive) | -7.17% (inactive) | -12% (inactive) | -4.41% (inactive) | -8.59% (inactive) | 96.9% (inactive) | 92.3% (inactive) | 0.725% (inactive) | 4.91% (inactive) |
| COc1ccccc1N1CCN(C(=O)c2cc(C3CC3)on2)CC1 | 84 | 110% (inactive) | 84% (inactive) | 80.8% (inactive) | 86.5% (inactive) | -6.73% (inactive) | 93.2 | 86.5 | -0.64% (inactive) | -3.5% (inactive) | -9.72% (inactive) | 0.825% (inactive) | 0.32% (inactive) | 98.5% (inactive) | 103% (inactive) | 0.905% (inactive) | 2.48% (inactive) |
| CCc1c(C)c2c(C)nn(-c3ccccc3)c2[nH]c1=O | 83 | 81.5% (inactive) | 83% (inactive) | 68.9% (inactive) | 90.1% (inactive) | 5.91% (inactive) | 84.2 | 90.1 | -0.65% (inactive) | -1.31% (inactive) | -3.86% (inactive) | 4.15% (inactive) | -2.75% (inactive) | 85.1% (inactive) | 79% (inactive) | 1.53% (inactive) | 0.31% (inactive) |
| CCOC(=O)N1CCC(NC(=O)c2cnn3ccccc23)CC1 | 112 | 123% (inactive) | 112% (inactive) | 86% (inactive) | 87.1% (inactive) | 1.21% (inactive) | 85.9 | 87.1 | -1.2% (inactive) | 3.67% (inactive) | -12.9% (inactive) | -10.7% (inactive) | -1.34% (inactive) | 108% (inactive) | 99.9% (inactive) | 0.135% (inactive) | 2.01% (inactive) |
| O=C(Nc1nnc(-c2ccc(Cl)cc2)o1)C1CCCCC1 | 87.5 | 99% (inactive) | 87.5% (inactive) | 67% (inactive) | 69.2% (inactive) | -17.3% (inactive) | 86.5 | 69.2 | -7.2% (inactive) | -2.33% (inactive) | 4.85% (inactive) | 8.62% (inactive) | -1.38% (inactive) | 54.2% (inactive) | 58.2% (inactive) | 1.51% (inactive) | 1.36% (inactive) |
| COC(=O)COc1cccc(NC(=O)COc2ccccc2)c1 | 99.5 | 122% (inactive) | 99.5% (inactive) | 90.7% (inactive) | 96.5% (inactive) | 3.21% (inactive) | 93.2 | 96.5 | -0.13% (inactive) | -7.33% (inactive) | -12.5% (inactive) | 3.51% (inactive) | -0.74% (inactive) | 97.2% (inactive) | 93.7% (inactive) | 1.66% (inactive) | 2.45% (inactive) |
| COc1ccc(C(=O)NCc2nnc(SC)n2C2CCCCC2)cc1 | 104 | 91% (inactive) | 104% (inactive) | 81.2% (inactive) | 92% (inactive) | 9.5% (inactive) | 82.5 | 92 | -3.33% (inactive) | -3.44% (inactive) | -4.53% (inactive) | 3.39% (inactive) | -1.51% (inactive) | 99.8% (inactive) | 96.4% (inactive) | 1.08% (inactive) | 2.76% (inactive) |
| CC(=O)Nc1cccc(NC(=O)CSc2nn3c(=O)c(C)nnc3s2)c1 | 100 | 91% (inactive) | 100% (inactive) | 76.8% (inactive) | 90.8% (inactive) | 15.5% (inactive) | 75.3 | 90.8 | -5.73% (inactive) | -4.33% (inactive) | -3.39% (inactive) | -16% (inactive) | 0.35% (inactive) | 110% (inactive) | 103% (inactive) | 1.29% (inactive) | 4.27% (inactive) |
| Cn1c(C(=O)NCC2CCCO2)cc2c(=O)n(C)c3ccccc3c21 (stereo not drawn) | 95 | 89% (inactive) | 95% (inactive) | 84.8% (inactive) | 83.6% (inactive) | 8.52% (inactive) | 75.1 | 83.6 | -2.31% (inactive) | 2.17% (inactive) | -6.67% (inactive) | 12.4% (inactive) | -4.43% (inactive) | 92.9% (inactive) | 90.7% (inactive) | 2.33% (inactive) | 0.71% (inactive) |
| O=C(Nc1cnn(Cc2ccc(Cl)cc2Cl)c1)c1noc2c1CCCC2 | 94.5 | 91.5% (inactive) | 94.5% (inactive) | 71.8% (inactive) | 88.2% (inactive) | 2.57% (inactive) | 85.6 | 88.2 | -0.13% (inactive) | -3.17% (inactive) | 2.94% (inactive) | -1.65% (inactive) | -0.32% (inactive) | 94.7% (inactive) | 82.7% (inactive) | 0.895% (inactive) | 4.07% (inactive) |
| O=C(Cn1cc2c(n1)CCCC2)NCCc1ccccc1 | 105 | 100% (inactive) | 105% (inactive) | 103% (inactive) | 88.4% (inactive) | -22.7% (inactive) | 111 | 88.4 | -1.6% (inactive) | -4.33% (inactive) | -2.47% (inactive) | -9.12% (inactive) | -0.17% (inactive) | 106% (inactive) | 95.3% (inactive) | 1.38% (inactive) | 1.42% (inactive) |
| CC1(C)NC(=O)N(CC(O)COc2cccc(F)c2)C1=O (stereo not drawn) | 97 | 112% (inactive) | 97% (inactive) | 110% (inactive) | 101% (inactive) | 1.67% (inactive) | 99.8 | 101 | 3.73% (inactive) | -1% (inactive) | -3.19% (inactive) | -1.89% (inactive) | -0.02% (inactive) | 99.9% (inactive) | 97.9% (inactive) | 1.2% (inactive) | 1.81% (inactive) |
| O=C(NCc1ccc2c(c1)OCO2)C1CCC(CNc2c(N3CCCCC3)c(=O)c2=O)CC1 (stereo not drawn) | 92.5 | 106% (inactive) | 92.5% (inactive) | 94% (inactive) | 98.9% (inactive) | 7% (inactive) | 91.9 | 98.9 | 0.64% (inactive) | -2.17% (inactive) | -2.47% (inactive) | 4.78% (inactive) | -2.93% (inactive) | 94.6% (inactive) | 88.9% (inactive) | 1% (inactive) | -0.46% (inactive) |
